The record followed here is PubChem BioAssay (Tox21).

Assay [1] is described as follows: qHTS assay to identify small molecule antagonists of the glucocorticoid receptor (GR) signaling pathway - cell viability counter screen (AID 720693). Also: nearly all actives have a fitted effect of over 55% in size.
A short description of assay [2]: qHTS assay for identifying genotoxic compounds that show differential cytotoxicity against isogenic chicken DT40 cell lines with known DNA damage response pathways - wild type cell line (AID 743012). Also: nearly all actives have a fitted effect of over 60% in size. The procedure, abridged:
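300 wt DT40 cells/well; cpd (DMSO) pintool-transferred after ~0.5 h at 37 C/5% CO2; 40 h incubation; CellTiter-Glo added, 30 min RT; luminescence read.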
On the technique in general: Quantitative high-throughput screening tests each substance at several concentrations.

Assay [3] is described as follows: qHTS assay for identifying genotoxic compounds that show differential cytotoxicity against isogenic chicken DT40 cell lines with known DNA damage response pathways - Rev3 mutant cell line (AID 743014). Also: nearly all actives have a fitted effect of over 55% in size.
Assay [4] can be described thus: qHTS assay for identifying genotoxic compounds that show differential cytotoxicity against isogenic chicken DT40 cell lines with known DNA damage response pathways - Rad54/Ku70 mutant cell line (AID 743015). Also: nearly all actives have a fitted effect of over 60% in size. Also: potency is read from the fitted curve at half-maximal effect.
The nature of assay [5]: qHTS assay to identify small molecule antagonists of the androgen receptor (AR) signaling pathway - cell viability counter screen (AID 743033; also: nearly all actives have a fitted effect of over 45% in size).
Assay [6] is described as follows: qHTS assay to identify small molecule antagonists of the androgen receptor (AR) signaling pathway using the MDA cell line - cell viability counter screen (AID 743041; also: nearly all actives have a fitted effect of over 45% in size). Summed up: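 Cytotoxicity counter screen: MDA-kb2 AR-luc cells, compound + R1881, 16 h, 37C, 0% CO2; CellTiter-Fluor added at 15.5 h, fluorescence read after 30 min.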
Assay [7] can be described thus: qHTS assay to identify small molecule antagonists of the thyroid receptor (TR) signaling pathway - cell viability counter screen (AID 743064). Also: nearly all actives have a fitted effect of over 50% in size. The procedure, abridged: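 Viability of T3-stimulated (1 nM final) GH3.TRE-Luc cells is measured by CellTiter-Fluor fluorescence after 23.5 h compound exposure at 37 °C plus 30 min reagent incubation.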
The nature of assay [8]: qHTS assay to identify small molecule antagonists of the thyroid receptor (TR) signaling pathway (AID 743065). Also: series mostly up to about 70 µM; nearly all actives have a fitted effect of over 55% in size. Summed up: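 GH3.TRE-Luc rat pituitary cells (two TREs driving luciferase) were dosed with compound, then stimulated with 1 nM T3 (final) for 23.5 h at 37 C. ONE-Glo luminescence was the read-out, with CellTiter-Fluor fluorescence as the cytotoxicity counter-screen.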

For assay [9], the system named is thyroid hormone receptor (rat, GH3 cells). As to the kind of experiment: qHTS assay to identify small molecule agonists of the thyroid receptor (TR) signaling pathway (AID 743066; calls by dose curve).
Assay [10] has as its target Estrogen receptor (Homo sapiens) (UniProt P03372). As to the kind of experiment: qHTS assay to identify small molecule antagonists of the estrogen receptor alpha (ER-alpha) signaling pathway (AID 743069; active = well fitted curve in the direction sought with a large enough effect in the signal ratio in the repeat runs, not every such curve was filed as active; the % refers to the signal ratio). Summed up:
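Beta-lactamase FRET fluorescence is read after 2 hr at room temperature with LiveBLAzer B/G substrate. Before that, ER-alpha-bla HEK293 cells sit 4 hr after plating, then receive compound plus 17beta-estradiol and incubate 18 hr at 37C.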

Assay [11] in a line: qHTS assay to identify small molecule antagonists of the estrogen receptor alpha (ER-alpha) signaling pathway - cell viability counter screen (AID 743074; calls by dose curve;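 also: HEK293 cells carrying ER-alpha-UAS-bla reporter stimulated with 17beta-estradiol; nearly all actives have a fitted effect of over 45% in size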).
Assay [12] deals with Estrogen receptor (Homo sapiens) (UniProt P03372). As to the kind of experiment: qHTS assay to identify small molecule agonists of the estrogen receptor alpha (ER-alpha) signaling pathway (AID 743075; calls by dose curve;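 also: HEK293 GripTite cells with ER-alpha and UAS-driven beta-lactamase reporter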).
Sequence of Estrogen receptor (Homo sapiens) (P03372 whole entry, looked up): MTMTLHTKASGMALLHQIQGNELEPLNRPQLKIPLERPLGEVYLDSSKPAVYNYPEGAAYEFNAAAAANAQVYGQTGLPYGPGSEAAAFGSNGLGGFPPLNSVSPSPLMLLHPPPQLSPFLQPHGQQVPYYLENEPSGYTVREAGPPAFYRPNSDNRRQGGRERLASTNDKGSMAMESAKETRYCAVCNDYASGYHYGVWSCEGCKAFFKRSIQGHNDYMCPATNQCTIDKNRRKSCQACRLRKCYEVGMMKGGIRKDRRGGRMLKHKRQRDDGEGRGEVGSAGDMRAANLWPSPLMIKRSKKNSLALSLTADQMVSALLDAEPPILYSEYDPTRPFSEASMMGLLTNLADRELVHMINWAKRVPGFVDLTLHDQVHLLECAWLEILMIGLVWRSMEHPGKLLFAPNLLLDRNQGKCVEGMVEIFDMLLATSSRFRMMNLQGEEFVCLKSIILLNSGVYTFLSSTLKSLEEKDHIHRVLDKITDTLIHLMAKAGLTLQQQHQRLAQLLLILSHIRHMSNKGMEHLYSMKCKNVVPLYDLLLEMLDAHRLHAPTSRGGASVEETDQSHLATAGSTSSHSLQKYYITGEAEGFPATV
For assay [13] the target is unchanged. As to the kind of experiment: qHTS assay to identify small molecule agonists of the estrogen receptor alpha (ER-alpha) signaling pathway using the BG1 cell line (AID 743079). Also: nearly all actives have a fitted effect of over 20% in size. Also: potency is read from the fitted curve at half-maximal effect.
Assay [14] in a line: qHTS assay to identify small molecule antagonists of the estrogen receptor alpha (ER-alpha) signaling pathway using the BG1 cell line (AID 743080; calls by dose curve; also: series mostly up to about 70 µM; nearly all actives have a fitted effect of over 25% in size). The procedure, abridged: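 Antagonist mode: compounds in DMSO were pinned onto BG1-Luc-4E2 cells alongside 17beta-estradiol agonist, incubated 21.5 h, and ERE-driven luciferase measured with ONE-Glo. Cytotoxicity was multiplexed using CellTiter-Fluor fluorescence.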

Assay [15] is described as follows: qHTS assay to identify small molecule antagonists of the estrogen receptor alpha (ER-alpha) signaling pathway using the BG1 cell line - cell viability counter screen (AID 743081).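 Also: compound given together with 17beta-estradiol as the ER stimulus; series mostly up to about 70 µM; nearly all actives have a fitted effect of over 45% in size.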
The target in another assay is Aromatase (Homo sapiens) (UniProt P11511). As to the kind of experiment: qHTS assay to identify aromatase inhibitors (AID 743083). Also: series mostly up to about 70 µM; nearly all actives have a fitted effect of over 55% in size.
Sequence of Aromatase (Homo sapiens) (P11511 whole entry, looked up): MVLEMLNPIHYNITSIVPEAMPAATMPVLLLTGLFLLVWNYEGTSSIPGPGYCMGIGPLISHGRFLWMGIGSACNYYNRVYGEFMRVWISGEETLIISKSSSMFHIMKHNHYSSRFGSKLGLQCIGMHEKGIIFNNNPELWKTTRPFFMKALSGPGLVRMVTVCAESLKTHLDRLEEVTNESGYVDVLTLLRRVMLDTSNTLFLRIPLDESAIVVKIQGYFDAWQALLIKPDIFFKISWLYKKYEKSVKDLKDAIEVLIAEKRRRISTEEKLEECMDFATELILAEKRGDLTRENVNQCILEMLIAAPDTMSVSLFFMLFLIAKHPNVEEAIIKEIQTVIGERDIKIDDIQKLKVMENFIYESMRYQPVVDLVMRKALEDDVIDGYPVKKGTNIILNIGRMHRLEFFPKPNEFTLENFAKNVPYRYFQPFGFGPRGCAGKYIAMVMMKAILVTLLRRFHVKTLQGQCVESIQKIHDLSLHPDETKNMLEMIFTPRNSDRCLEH
Assay [16] concerns the target Androgen receptor (Homo sapiens) (UniProt P10275). The assay can be described thus: qHTS assay to identify small molecule antagonists of the androgen receptor (AR) signaling pathway (AID 743035; active = well fitted inhibition curve with a large enough effect in the signal ratio in the repeat runs, not every such curve was filed as active; the % refers to the signal ratio). The procedure, abridged:
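In this cell-based reporter screen, compounds were tested in concentration series against R1881-activated HEK293 cells expressing beta-lactamase under UAS control; after 16 h at 37C, FRET substrate was added and fluorescence read 2 h later.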

The target is the same in assay [17]. The assay can be described thus: qHTS assay to identify small molecule agonists of the androgen receptor (AR) signaling pathway (AID 743036; active = well fitted activation curve with a large enough effect in the signal ratio in the repeat runs, with a control signal flat, not every such curve was filed as active; the % refers to the signal ratio). Summed up:
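Screening used 2,000 AR-bla HEK293 cells per well, treated 16 h at 37C with test compounds in DMSO alongside positive and DMSO-only controls; beta-lactamase activity was then read by LiveBLAzer B/G FRET fluorescence after 2 h at room temperature.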

The target is the same in assay [18]. As to the kind of experiment: qHTS assay to identify small molecule agonists of the androgen receptor (AR) signaling pathway using the MDA cell line (AID 743040; also: nearly all actives have a fitted effect of over 20% in size; also: potency is read from the fitted curve at half-maximal effect). Summed up: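 Luciferase read-out, ONE-Glo, 30 min RT. Cells: MDA-kb2 AR-luc, MMTV promoter with AR and GR response elements. Compound exposure 16 h, 37C, 0% CO2, after 5 h pre-incubation. qHTS agonist mode.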

The target is the same in assay [19]. The assay can be described thus: qHTS assay to identify small molecule antagonists of the androgen receptor (AR) signaling pathway using the MDA cell line (AID 743042; also: nearly all actives have a fitted effect of over 55% in size). The procedure, abridged: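 MDA-kb2 breast carcinoma cells carrying MMTV-luciferase (AR/GR responsive) were co-treated with compounds and the agonist R1881 for 16 h at 37C. Inhibition read as ONE-Glo luminescence; CellTiter-Fluor fluorescence measured in parallel for cytotoxicity.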

Where “and” joins values, the source holds several entries; their conditions need not be identical. Equal values may be shown once. Records with an inconclusive call do not appear. More than one record can exist for a structure, and the calls need not agree. Calls of active or inactive are those of the source. Unless noted, calls follow the shape of the dose curve; as a rule, active = well fitted curve in the direction sought with a large enough effect in the repeat runs; inconclusive = weak or mixed curves; inactive = no such curve, though single readings can be large; an effect the other way counts as inactive or inconclusive.

Sequence of Androgen receptor (Homo sapiens) (P10275 whole entry, looked up): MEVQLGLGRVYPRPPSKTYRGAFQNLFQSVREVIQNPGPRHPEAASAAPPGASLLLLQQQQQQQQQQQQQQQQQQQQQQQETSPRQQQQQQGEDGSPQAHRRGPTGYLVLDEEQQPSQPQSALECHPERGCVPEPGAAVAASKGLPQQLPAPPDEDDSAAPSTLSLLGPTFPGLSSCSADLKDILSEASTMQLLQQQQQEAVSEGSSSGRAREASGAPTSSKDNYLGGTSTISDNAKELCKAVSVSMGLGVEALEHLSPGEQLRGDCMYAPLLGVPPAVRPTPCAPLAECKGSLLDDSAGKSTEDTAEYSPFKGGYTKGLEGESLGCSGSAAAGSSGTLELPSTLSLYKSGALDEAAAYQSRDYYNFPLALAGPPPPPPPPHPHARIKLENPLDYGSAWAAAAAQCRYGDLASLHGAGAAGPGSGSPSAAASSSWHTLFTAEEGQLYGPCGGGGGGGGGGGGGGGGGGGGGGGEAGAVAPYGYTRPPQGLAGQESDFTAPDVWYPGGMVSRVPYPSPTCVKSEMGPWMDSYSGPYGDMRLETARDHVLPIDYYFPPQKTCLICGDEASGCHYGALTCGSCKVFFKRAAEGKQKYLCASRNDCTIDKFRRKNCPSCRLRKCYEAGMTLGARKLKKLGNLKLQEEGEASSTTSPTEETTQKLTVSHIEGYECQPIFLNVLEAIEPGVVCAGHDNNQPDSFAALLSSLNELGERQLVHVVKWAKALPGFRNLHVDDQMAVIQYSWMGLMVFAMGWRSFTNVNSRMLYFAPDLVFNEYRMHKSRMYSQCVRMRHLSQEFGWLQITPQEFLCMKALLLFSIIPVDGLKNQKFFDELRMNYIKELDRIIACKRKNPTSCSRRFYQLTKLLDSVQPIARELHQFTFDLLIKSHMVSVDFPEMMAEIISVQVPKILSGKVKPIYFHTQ

On to `CCN(CC)C(=O)c1ccc(O)c(OC)c1`, for which the outcome in assay [1], in assay [5], in assay [11] and in [15] was inactive. Further, the Potency result in [2], in assay [3], in assay [4], in [6], in assay [7] and in assay [8] was “inactive” throughout. Also, the Potency entry (in assay [9]; in assay [10]; in assay [12]; in assay [13]; in [14]; with Aromatase (Homo sapiens)) was “inactive” in each case.
As to `C=C(C)C(=O)OCCC(C)OC(=O)C(=C)C` (stereo unspecified), the molecule was classed as inactive in assay [1], in assay [5], in assay [11] and in assay [15]. In addition, the Potency result in [2], in assay [3], in assay [4], in assay [6], in assay [7] and in [8] was “inactive” each time. Moreover, the Potency result (in assay [9]; in assay [10]; in assay [12]; in [13]; in [14]; with Aromatase (Homo sapiens)) was “inactive” throughout.
With `O=C(O)C(O)[C@H](O)[C@@H](O)[C@H](O)[C@H](O)CO` (stereo partly specified), the result in assay [1], in [5], in [11] and in assay [15] was inactive. Also, the Potency result in assay [2], in assay [3], in [4], in [6], in assay [7] and in [8] was “inactive” throughout. Also, the Potency result (in [9]; in assay [10]; in assay [12]; in assay [13]; in assay [14]; in the assay with Aromatase (Homo sapiens)) was “inactive” throughout.
Take `[O-][N+](=Nc1ccccc1)c1ccccc1`: the result in assay [1], in assay [5], in assay [11] and in assay [15] was inactive. The Potency result in assay [2], in assay [3], in [6], in assay [7], in [8] and in assay [9] was “inactive” in each case. For the same molecule, the Potency result (in assay [10]; in assay [12]; with Aromatase (Homo sapiens)) was “inactive” in each case. Further, the Potency in assay [4] was 26.6 µM (active) and inactive; in assay [13], 15 µM (active) and 54.5 µM (active).
As to `CCOC(=O)Nc1ccc2c(c1)N(C(=O)CCN1CCOCC1)c1ccccc1S2`, the molecule was classed as inactive in [1], in assay [5], in assay [17], in assay [19], in [11] and in [15]. In addition, the Potency result in assay [2], in assay [3], in [4], in assay [16], in assay [7] and in assay [8] was “inactive” throughout. Further, the Potency result (in assay [9]; in assay [10]; in assay [12]; in assay [13]; in [14]; with Aromatase (Homo sapiens)) was “inactive” throughout. In assay [18], the Potency was 12.7 µM (active).
In the case of `COc1ccc(NC(C)=O)cc1`, the result in assay [1], in assay [5], in [17], in assay [19] and in assay [15] was inactive. The Potency result in assay [2], in [3], in assay [4], in assay [16], in assay [18] and in assay [6] was “inactive” each time. The Potency entry (in assay [8]; in [9]; with Aromatase (Homo sapiens)) was “inactive” throughout.
Turning to `NCC[C@H](O)C(=O)N[C@@H]1C[C@H](N)[C@@H](O[C@H]2O[C@H](CN)[C@@H](O)[C@H](O)[C@H]2O)[C@H](O)[C@H]1O[C@H]1O[C@H](CO)[C@@H](O)[C@H](N)[C@H]1O`, the call in [1], in assay [5], in assay [17], in [19], in assay [11] and in assay [15] was inactive. Besides, the Potency entry in assay [2], in [3], in [4], in assay [16], in assay [18] and in assay [6] was “inactive” in each case. For the same molecule, the Potency entry in [7], in assay [8], in [9], in assay [10], in assay [12] and in [14] was “inactive” in each case. The Potency entry with Aromatase (Homo sapiens) was “inactive”. Moreover, in assay [13], the Potency was 23.7 µM (active).
As for `CCCCc1ccc(N)cc1`, the molecule was called inactive in assay [1], in assay [5], in [11] and in assay [15]. In addition, the Potency entry in assay [2], in assay [3], in assay [4], in assay [6], in assay [7] and in [8] was “inactive” each time. The Potency result (in [9]; in [10]; in assay [12]; with Aromatase (Homo sapiens)) was “inactive” each time.
For `CC(=O)OC(C)(C)C`, the molecule was classed as inactive in [1], in assay [5], in [11] and in assay [15]. For the same molecule, the Potency result in [2], in assay [3], in assay [4], in assay [6], in assay [7] and in assay [8] was “inactive” throughout. Further, the Potency result (in [9]; in assay [10]; in assay [12]; in assay [13]; in [14]; with Aromatase (Homo sapiens)) was “inactive” in each case.
